The source made the active and inactive calls. Calls follow the shape of the dose curve; as a rule, active = well fitted cell-killing curve with a large enough effect; inconclusive = small, poorly fitted or top-dose-only effect; inactive = flat fitted curve, though single readings scatter.
Test: MultiTox-Fluor Cytotoxicity Assay - LYMP1-003 - Live Cells (AID 962);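 also: cytotoxic hits lower the live-cell protease signal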
Conditions: LYMP1-003 lymphoblastoid cells, MultiTox-Fluor live-cell protease fluorescence; series mostly up to 92.2 µM
Source text: NIH Chemical Genomics Center [NCGC]
NIH Molecular Libraries Screening Centers Network [MLSCN]
National Institutes of Environmental Health Sciences [NIEHS]
National Toxicology Program [NTP]
We have developed a 1536-well cell-based assay for quantitative high throughput screening (qHTS) against a number of cell lines to determine in vitro cytotoxicity of small molecules. This particular assay uses a human lymphoblastoid cell line (LYMP1-003) purchased from Coriell Institute.
NCGC Assay Protocol Summary:
The MultiTox-Fluor Cytotoxicity Assay (Promega) is a homogeneous method to simultaneously measure the relative number of live and dead cells in culture by detecting changes in cell membrane integrity. There are two fluorogenic peptide substrates in the assay reagent. Viable cells are determined when the cell-permeant substrate (GF-AFC) enters the cell and is cleaved by protease from live cells resulting in liberated fluorophore. This live-cell protease activity restricted to viable cells is proportional to cell number. The dead cells are determined by using fluorogenic cell-impermeant peptide substrate (bis-AAF-R110) which cleaved by dead cell proteases leaking from damaged cell membrane.
Using the MultiTox-Fluor Cytotoxicity Assay, the relative number of live cells was measured in the lymphoblastoid cell line with complete culture medium following compound treatment for 16 hours. The assay was performed in opaque black Kalypsys 1536-well plates. In the screen, tetraoctylammonium bromide was used as positive control. Library compounds were measured for their ability to cause acute toxicity in the cell line, as reflected by a decrease in live cell protease activity, in a concentration-dependent manner. […] AC50 values were determined from concentration-response data modeled with the standard Hill equation.
qHTS protocol for MultiTox-Fluor Cytotoxicity assay
[Step] [Parameter] [Value] [Description]
1. Reagent; 5 uL; 2500 lymphoblastoid cells/well
2. Time; 5 hr; 37 C incubation
4. Controls; 23 nL; Tetraoctylammonium bromide 6.4pM to 92 uM
5. Time; 16 hr; 37 C incubation
6. Reagent; 5 uL; MuliTox-Fluor Assay reagent
7. Time; 60 min; Room Temperature
8. Detection; live-cell fluorescence (Ex/Em=405/510); EnVision plate reader
Keywords: cell viability, cytotoxicity, lymphoblastoid cell line, fluorescence, NTPHTS, NTPHTS_NCGC, NIEHS, EPA, DSSTox, MLSMR, MLSCN, NIH Roadmap, qHTS, NCGC
For `CCCCOC(=O)c1ccc(N)cc1`, the outcome was “inactive”.
In the case of `CC(=O)Nc1ccc(C(=O)O)cc1`, the outcome was “inactive”.
In the case of `Cc1cc(=O)[nH]c(=S)[nH]1`, the outcome was “inactive”.
In the case of `O=C1c2cccc(O)c2C(=O)c2c(O)cccc21`, the outcome was “inactive”.
For `CC(=O)NS(=O)(=O)c1ccc(N)cc1`, the outcome was “inactive”.
With `CC(=O)Nc1cccc(O)c1` the outcome was “inactive”.
With `CCN(CC)C(=O)c1cccc(C)c1` the outcome was “inactive”.
In the case of `CC(=O)Nc1ccccc1`, the outcome was “inactive”.
With `O=C(c1ccccc1)C(O)c1ccccc1` (configuration not stated) the outcome was “inactive”.
For `CCCCCCCC(=O)OCC(COC(=O)CCCCCCC)OC(=O)CCCCCCC`, the outcome was “inactive”.
With `Cc1c(N(C)C)c(=O)n(-c2ccccc2)n1C` the outcome was “inactive”.
With `COc1ccc(O)cc1` the outcome was “inactive”.
In the case of `O=C1C(c2[nH]c3ccccc3c2O)=Nc2ccccc21`, the outcome was “inactive”.
In the case of `CCCC(O)C(CC)CO` (configuration not stated), the outcome was “inactive”.
For `FC(F)(F)C(Cl)Br` (configuration not stated), the outcome was “inactive”.
With `C=CCNC(N)=S` the outcome was “inactive”.
With `Nc1ccc(S(=O)(=O)c2ccc(N)cc2)cc1` the outcome was “inactive”.
With `CC1CC(OC(=O)c2ccccc2O)CC(C)(C)C1` (configuration not stated) the outcome was “inactive”.
With `O=C(O)CCCCC1CCSS1` (configuration not stated) the outcome was “inactive”.
For `CC(=O)OCC(COC(C)=O)OC(C)=O`, the outcome was “inactive”.
For `CCCCCC(N)=O`, the outcome was “inactive”.
With `Cc1cc(C)nc(NS(=O)(=O)c2ccc(N)cc2)n1` the outcome was “inactive”.
